Data taken from PubChem BioAssay.
The source made the active and inactive calls. Rule as the data show it: active = inhibition above about 31%; inactive = the rest.

Assay: reversal of MRP1-mediated doxorubicin resistance, pilot screen, H69AR cells, doxorubicin co-treatment (AID 601)
Settings: H69AR cells, CellTiter-Glo, 72 h; compound alone cytotoxicity; at 10 µM

Question: For `Cn1c(-c2ccc(F)cc2)cnc1SCC(=O)Nc1ccccc1N1CCOCC1`, which viability is on record?
Answer: 102%

Question: Which viability does the source give for `CCCNC(=O)NC1C(NC(=O)NCCC)N(C)C(=O)N1C` (stereo unspecified) here?
Answer: 105%

Question: For `C=CCN(CC=C)C(=O)Nc1cc(Cl)ccc1OC`, which viability is on record?
Answer: 96.9%

Question: With `COc1cccc(NC(=O)C2CCCN2C(=O)Nc2cccc(F)c2)c1` (stereo unspecified) as the molecule, how does the viability read?
Answer: 103%

Question: Which viability does the source give for `Nc1nc(-c2ccc(Br)s2)c(Br)s1` here?
Answer: 94.3%

Question: For `COc1ccc(CCNC(=O)CCN2C(=O)C3CC=CCC3C2=O)cc1OC` (stereo unspecified), which viability is on record?
Answer: 105%

Question: With `CC[C@H](C)C(=O)O[C@H]1C[C@@H](C)C=C2C=C[C@H](C)[C@H](CC[C@@H]3C[C@@H](O)CC(=O)O3)[C@H]21` as the molecule, how does the viability read?
Answer: 72.2%

Question: For `COc1cccc(-c2cc(C(=O)Nc3c(C)nn(Cc4ccccc4)c3C)no2)c1`, which viability is on record?
Answer: 98.2%

Question: Which viability does the source give for `CCn1c(SCC(=O)NC)nnc1C(C)C` here?
Answer: 94.8%

Question: With `Cn1c(=O)c2c(nc(NCCCO)n2Cc2cccc(Br)c2)n(C)c1=O` as the molecule, how does the viability read?
Answer: 85.7%

Question: For `COc1cc(NC(=O)CSCc2cnn(-c3ccccc3)c2-n2cccc2)cc(OC)c1`, which viability is on record?
Answer: 80.6%

Question: Which viability does the source give for `COc1ccc(-n2ncc3c(NCc4ccc5c(c4)OCO5)ncnc32)cc1` here?
Answer: 6.44%

Question: For `CCN(CC(=O)Nc1ccc2c(c1)CCC2)Cc1nc2ccccc2c(=O)[nH]1`, which viability is on record?
Answer: 71.5%

Question: Which viability does the source give for `COc1ccccc1OCCOCCn1cnc2ccccc2c1=O` here?
Answer: 87.7%

Question: Which viability does the source give for `Cc1cn2c(-c3ccncc3)nnc2s1` here?
Answer: 99.8%

Question: Which viability does the source give for `c1ccc2c(SCc3cn4cccnc4n3)ncnc2c1` here?
Answer: 88.4%

Question: Which viability does the source give for `Cc1cnc(NC(=O)CSc2nnc(-c3ccccc3)n2Cc2ccccc2)s1` here?
Answer: 90.2%

Question: For `C=CCN1C(=O)CS/C1=C(\C#N)S(=O)(=O)c1ccc(C)cc1`, which viability is on record?
Answer: 85.5%

Question: Which viability does the source give for `Cc1cc(C)n2nc(SCC(=O)N(C)Cc3ccccc3)nc2n1` here?
Answer: 81.7%

Question: For `COc1ccc2nc(S(=O)Cc3ncc(C)c(OC)c3C)[nH]c2c1` (stereo unspecified), which viability is on record?
Answer: 80.8%

Question: For `O=C(O)c1cccc(COCC(F)(F)C(F)F)c1`, which viability is on record?
Answer: 102%

Question: With `Cc1ccc(S(=O)(=O)N2CCN(C(=O)N3CCOCC3)C2C)cc1` (stereo unspecified) as the molecule, how does the viability read?
Answer: 99%

Question: For `CCOc1ccc(NC(=O)CC2NCCNC2=O)cc1` (stereo unspecified), which viability is on record?
Answer: 95.3%

Assay: 384-well plate pilot, post-Golgi transport modulator project, inhibition of yeast transport mutant growth (AID 636)
Settings: absorbance 615 nm, about 18 h, stronger effect = higher value

Question: Which inhibition does the source give for `Cc1cccc2c(=O)oc(-c3ccc4c(c3)C(=O)N(CC3CCCO3)C4=O)nc12` (stereo unspecified) here?
Answer: -4.25% (inactive)

Question: With `CC(=O)NC(C)C(=O)OCc1ccc(Cl)cc1Cl` (stereo unspecified) as the molecule, how does the inhibition read?
Answer: -4.79% (inactive)

Question: Which inhibition does the source give for `CC1CCCC(C)N1C(=O)CSc1nnc(-c2cccs2)o1` (stereo unspecified) here?
Answer: 0.54% (inactive)

Question: Which inhibition does the source give for `CC(C)N(C(=O)N1CCC(c2nc(-c3ccncc3)no2)CC1)C(C)C` here?
Answer: -4.86% (inactive)

Question: For `COc1ccccc1NC(=O)N(Cc1ccco1)Cc1cc2cccc(C)c2[nH]c1=O`, which inhibition is on record?
Answer: -8.27% (inactive)

Question: Which inhibition does the source give for `NC(CO)C(=O)NNCc1ccc(O)c(O)c1O` (stereo unspecified) here?
Answer: -3.51% (inactive)

Question: Which inhibition does the source give for `Cc1csc(NC(=O)Nc2cccc(Cl)c2)n1` here?
Answer: -3.73% (inactive)

Question: For `CCCCOc1ccccc1C1C(C(N)=O)=C(C)Nc2nnnn21` (stereo unspecified), which inhibition is on record?
Answer: -3.9% (inactive)

Question: With `CC(C)Oc1cc2oc(=O)c3c(c2cc1Cl)CCC3` as the molecule, how does the inhibition read?
Answer: -7.4% (inactive)

Question: With `Cc1cccc(C)c1OCC(=O)Nc1cccc(NC(=O)c2ccco2)c1` as the molecule, how does the inhibition read?
Answer: -3.29% (inactive)

Question: With `CCOC(=O)c1cnc2c(OC)cccc2c1N1CCN(c2ccc(OC)cc2)CC1` as the molecule, how does the inhibition read?
Answer: -3.38% (inactive)

Question: For `CC(C)CCNC(=O)C(C)N(Cc1ccc(F)cc1)C(=O)c1ccc(CN2CCCCC2)o1` (stereo unspecified), which inhibition is on record?
Answer: -5.95% (inactive)

Question: For `CCn1nc(C(=O)O)c(=O)c2cc3c(cc21)OCO3`, which inhibition is on record?
Answer: -1.17% (inactive)

Question: For `CC(=O)O[C@H]1C[C@@H]2CC[C@@H]3[C@H](CC[C@@]4(C)[C@H]3C[C@H]([N+]3(C)CCCCC3)[C@@H]4OC(C)=O)[C@@]2(C)C[C@@H]1[N+]1(C)CCCCC1`, which inhibition is on record?
Answer: 1.04% (inactive)

Question: Which inhibition does the source give for `COc1ccc(S(=O)(=O)Nc2cccc(C)n2)c2ccccc12` here?
Answer: -2.08% (inactive)

Question: Which inhibition does the source give for `COC(=O)[C@H](C)NC(=O)Nc1cccc(C(F)(F)F)c1` here?
Answer: -0.96% (inactive)

Question: Which inhibition does the source give for `Cc1cc2c(c(=O)n1C)C(Cc1ccccc1)C(C#N)=C(N)O2` (stereo unspecified) here?
Answer: -5.54% (inactive)

Question: With `Cn1c(-c2ccc(F)cc2)cnc1SCC(=O)Nc1ccccc1N1CCOCC1` as the molecule, how does the inhibition read?
Answer: -7.57% (inactive)

Question: For `CCCNC(=O)NC1C(NC(=O)NCCC)N(C)C(=O)N1C` (stereo unspecified), which inhibition is on record?
Answer: -1.04% (inactive)

Question: For `C=CCN(CC=C)C(=O)Nc1cc(Cl)ccc1OC`, which inhibition is on record?
Answer: -8.77% (inactive)

Question: With `COc1cccc(NC(=O)C2CCCN2C(=O)Nc2cccc(F)c2)c1` (stereo unspecified) as the molecule, how does the inhibition read?
Answer: -3.7% (inactive)

Question: Which inhibition does the source give for `Nc1nc(-c2ccc(Br)s2)c(Br)s1` here?
Answer: 2.6% (inactive)

Question: Which inhibition does the source give for `COc1ccc(CCNC(=O)CCN2C(=O)C3CC=CCC3C2=O)cc1OC` (stereo unspecified) here?
Answer: -2.08% (inactive)
